Source: the supplement of paper PMC3334620
Over roughly 33,000 sequences, “E-score (-0.5 to 0.5)” has its median near -0.016; the highest 2% begin near 0.3. The list comes from a sample in which the highest values are over-represented; it also holds similar and randomly drawn sequences.

Target: T1, Yer184c (UniProt P39961)
T1 sequence: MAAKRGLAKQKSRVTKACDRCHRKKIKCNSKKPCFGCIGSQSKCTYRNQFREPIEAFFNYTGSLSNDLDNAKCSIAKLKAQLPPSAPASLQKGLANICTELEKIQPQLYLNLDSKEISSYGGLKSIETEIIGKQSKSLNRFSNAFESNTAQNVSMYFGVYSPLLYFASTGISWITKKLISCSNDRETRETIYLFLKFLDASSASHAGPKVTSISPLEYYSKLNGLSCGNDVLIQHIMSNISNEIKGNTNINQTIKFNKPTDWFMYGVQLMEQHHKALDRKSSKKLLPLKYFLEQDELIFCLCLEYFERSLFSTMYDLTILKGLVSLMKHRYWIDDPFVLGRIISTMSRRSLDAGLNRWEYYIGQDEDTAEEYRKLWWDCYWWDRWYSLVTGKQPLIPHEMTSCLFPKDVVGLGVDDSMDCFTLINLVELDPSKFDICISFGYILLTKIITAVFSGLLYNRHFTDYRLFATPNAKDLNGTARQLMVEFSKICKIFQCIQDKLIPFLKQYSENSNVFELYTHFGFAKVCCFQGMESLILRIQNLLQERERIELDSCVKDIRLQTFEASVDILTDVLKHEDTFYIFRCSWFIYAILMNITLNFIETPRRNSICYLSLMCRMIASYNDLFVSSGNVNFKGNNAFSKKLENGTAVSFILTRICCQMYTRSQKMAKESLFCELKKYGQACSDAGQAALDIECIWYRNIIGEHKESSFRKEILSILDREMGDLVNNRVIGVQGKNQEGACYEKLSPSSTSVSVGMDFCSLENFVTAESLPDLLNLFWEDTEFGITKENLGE
Assay: PBM E-score (8-mer binding enrichment) (E-score (-0.5 to 0.5)); higher = stronger / more preferred TF binding
Conditions: protein concentration: 100 nM; construct: GST-full length
Method in brief: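 Yeast transcription factors, full-length or as DNA-binding domains, were expressed with a GST tag using PURExpress in vitro transcription/translation. At about 100-200 nM they were applied to universal all-10-mer Agilent arrays, double-stranded by primer extension on fresh or once-stripped slides. Fluorescent anti-GST detected bound protein, and masliner normalised the scans. E-scores for ungapped eight-base words, pooled with reverse complements, came from the Universal PBM Analysis Suite.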

Sequence | PBM E-score
ATATAAAA | 0.278
AGCTCGGG | 0.138
ATTCCCGA | 0.162
CATGCCGG | 0.366
AACTGGGA | -0.151
CCACCGGC | 0.146
CGGGAACA | 0.313
AAGGGCCC | -0.28
TATAATAA | 0.324
CACCCGTG | -0.169
CGGATATA | 0.389
GATAATTA | 0.318
TCAGCAAA | 0.158
TCGCTCAA | 0.047
GTATCCCA | -0.0951
AGCTGGAC | -0.0983
AGTTCACG | -0.0529
GCTGCACA | -0.159
AGAACAAA | 0.349
CCCCAATA | -0.244
ACCCTCGT | -0.116
ACACCGGA | 0.246
AGTCTTCA | -0.0522
TCGAAAAA | 0.169
CACAAGCC | -0.0115

Sequence | PBM E-score
GACAAAAA | 0.333
ATACTCCA | -0.081
ATAGTGCA | 0.104
ACCGAAAC | 0.264
ACTTTCTA | -0.0235
ATCGGCGC | 0.275
TCCACGGA | 0.304
CCGGCTGC | 0.331
CTCAACAG | -0.0543
GCGCGGGA | 0.0199
CCTTACCG | 0.114
CAGCCGCC | 0.0636
CGCGGATC | 0.13
AATTGTCG | 0.035
AATTCCAA | 0.116
AGCCGTAG | 0.155
ATCCCTAG | -0.0477
ATACCGAA | 0.322
TACGAAGA | 0.05
CAAAATGA | 0.0065
AACCATCA | 0.0573
AAGCCGAG | 0.286
CGAACTAC | 0.0997
GTTCCGAA | 0.369
ATTTCCGA | 0.359

Sequence | PBM E-score
CCCAAGTC | -0.223
AGAGACCG | -0.00169
TCCCGAAA | 0.196
CCGACTTC | -0.243
CACATTCG | 0.097
CGATGCAA | -0.00579
CCCATGAC | -0.117
ATGTGTCG | -0.0246
ACCGGCAA | 0.222
GCCGGGAC | 0.263
CAATAGAG | -0.242
CAAAATTA | 0.212
AACATTCG | 0.00818
ATGCCGTC | 0.0209
ATATTTAA | 0.306
TCCGAGCA | 0.329
CACGGATG | 0.108
CCTCAGCC | -0.233
TCGGAACA | 0.408
GACCATAA | 0.0623
GTCGGCAC | 0.1
ATCGGAAC | 0.291
GGGAGATA | -0.161
ACTCCGAA | 0.241
ATCCGGAT | 0.442

Sequence | PBM E-score
CAACGGAA | 0.36
GTGAGGGA | -0.252
CAGTCCCA | -0.171
AACCGGCC | 0.318
GACGGATA | 0.125
CCGGCTTC | 0.307
AAATGAGC | 0.038
AGAGGCGC | -0.119
ACAACGGG | 0.00646
GACAAAAC | 0.0933
GACCTAAA | 0.0912
CGCCGGTC | 0.228
CATCAATG | -0.0256
TGTCCGAA | 0.334
ATGCTCTC | -0.0198
CGTAGCTC | -0.0585
GATGAGCC | -0.0364
CGATACCG | -0.0503
AGGCCTAA | 0.0613
AAAATCCA | -0.0451
AGTACTAG | 0.0969
CGGGCTAC | 0.00991
ATTCGCCA | 0.0246
CGAACACC | 0.0223
TCTCAAGA | -0.0209

Sequence | PBM E-score
AGCTACCT | -0.0785
CAGTATAC | -0.0142
GCAAGGGC | -0.274
ATGGTACG | 0.0122
CGATATTC | 0.155
ACATCCGT | 0.167
CGATCGGA | 0.142
ATACGCGG | -0.0243
ACCGGATC | 0.229
GAGCCGTA | 0.307
GACTTTCA | -0.0149
ATCCGGTG | 0.353
CCGAGCAG | 0.17
TCGGATCA | 0.31
TATAAATA | 0.266
AACTGCTC | -0.0494
AGAAATAA | 0.19
AAGCCACC | -0.342
GAATCGGC | 0.254
GCCGAGGC | 0.386
AGACTCTA | -0.124
CTCAGTAA | -0.0129
CGGCTTAG | 0.213
ATCCGTTC | 0.29
CGGCCGTC | 0.278

Sequence | PBM E-score
CAGTGTGA | 0.0148
ACGAATAG | -0.0621
GTCTTAAC | -0.122
AGAAAACT | 0.0223
GATGCCGA | 0.319
AACGCGGA | 0.178
CCGGCAAG | 0.331
CTTTCGGC | 0.201
CTCGGATC | 0.241
CCGAATAC | 0.293
AGAGTTTC | -0.0656
AAAAGCCG | 0.244
AGTTTTAA | 0.159
GGTCTTGA | -0.0168
AACGGATT | 0.343
CGGACAAA | 0.353
TCCGAGAA | 0.324
GCCAACAC | 0.0745
CGGAACGA | 0.306
AGCGTTGG | -0.251
CAAGCAGC | -0.149
ACCAGACT | -0.0238
AGTACTGC | -0.177
AAGGCCCG | -0.093
CATCCGCC | 0.0602

Sequence | PBM E-score
ATAGAAAT | 0.318
CCGTCTCG | 0.159
GTGATAAA | 0.179
ACAGACGG | -0.11
AGTGCCAG | -0.28
CCATCCGA | 0.0749
AGGACCTG | -0.174
AAATATGT | 0.304
GATGGATA | 0.0331
CGAATTTC | 0.276
GCGCCGCA | 0.166
AAGGCCGT | 0.156
GGTATAAA | 0.16
CAGGCCCA | -0.211
GCCGGGAA | 0.331
ATCCGGCG | 0.321
CTTTCCGC | 0.187
GTCGCGAA | 0.00034
GGGCCGGA | 0.244
CGGAGCCC | -0.177
GCCGAGGA | 0.335
ATATCTTG | 0.0464
